The values that follow come from PubChem BioAssay (NCATS).

Molecules are shown by their SMILES. Records with an inconclusive call do not appear. Values without a mark were called inactive. The source made the active and inactive calls. The call rests on the fitted dose curve; in most records, active means well fitted inhibition curve with a large enough effect; inconclusive means small, poorly fitted or top-dose-only effect; inactive means flat fitted curve, though single readings scatter.
On the % scale 0 is the no-effect control and ±100 the full control effect.

The test system of this test is CRL-7250. Put plainly: Cytotoxic Profiling of Annotated Libraries Using Quantitative High-Throughput Screening (AID 1296008). Further: nearly all actives have a fitted effect of over 60% in size. The following applies: Five cell lines viability, CellTiter-Glo ATP luminescence, 48-72 h; max response: active compounds read low. The method in brief: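 Cells exposed to compounds for 48 or 72 hr at 37 degrees Celsius. Viability read as ATP-coupled luminescence with CellTiter-Glo after 10 min at room temperature.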
In general terms: In ATP-based viability assays light output follows the ATP content of the culture.
Turning to `CC1(C)CCC(C)(C)c2cc(C#Cc3ccc(C(=O)O)cc3)ccc21`, the max response was -18.1%.

With `Cc1nc2c(C(F)(F)F)cccc2nc1-c1ccc(-c2cccc(S(C)(=O)=O)c2)cc1`, the max response was -1.09%.

As for `CC(C)C[C@@H](C(=O)N[C@@H](Cc1ccc(OCc2ccccc2)cc1)C(=O)NC(C)(C)C)N(C)Cc1ccc(C(C)(C)C)cc1`, the max response is -7.62%.

With `CC1=C(C(=O)OC2CCCCC2)C(c2ccc([N+](=O)[O-])cc2)C2=C(CC(C)(C)CC2=O)N1` (stereo not given), the max response was 1.32%.

For the molecule `C[C@@H]1O[C@@H](O[C@H]2[C@H](OC(=O)[C@]34CCC(C)(C)C[C@H]3C3=CCC5[C@@]6(C)C[C@H](O)[C@H](O[C@@H]7O[C@H](C(=O)O)[C@@H](O)[C@H](O)[C@H]7O)[C@@](C)(CO)C6[C@H](O)C[C@@]5(C)[C@]3(C)C[C@H]4O)O[C@@H](CO)[C@@H]2O)[C@H](O)[C@H](O)[C@H]1O[C@@H]1OC[C@@H](O)[C@H](O[C@H]2OC[C@](O)(CO)[C@H]2O)[C@H]1O` (stereo not given in full), the call was inactive.
